Measurements: PubChem BioAssay (NCI)
Compounds without any hit were thinned out: in the full panel of roughly 83,000, 20% have a hit.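 Compound tested at a single concentration for 48 hours in 96-well plates; a percent growth value below 10 was scored as active.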 Activity calls are given as the source filed them.

Columns and labels:
Assay in all cases: NCI-60 one-dose screen, 48 h (100 = growth as untreated, 0 = no growth, -100 = all killed)
Conditions in all cases: 10 µM unless noted
HT29 colon = system: HT29 colon
SNB-75 CNS = system: SNB-75 CNS
SNB-19 CNS = system: SNB-19 CNS
U251 CNS = system: U251 CNS
PC-3 prostate = system: PC-3 prostate
SK-MEL-5 melanoma = system: SK-MEL-5 melanoma
UACC-62 melanoma = system: UACC-62 melanoma
SK-MEL-28 melanoma = system: SK-MEL-28 melanoma
SK-MEL-2 melanoma = system: SK-MEL-2 melanoma
SN12C renal = system: SN12C renal
UO-31 renal = system: UO-31 renal
TK-10 renal = system: TK-10 renal
ACHN renal = system: ACHN renal
CAKI-1 renal = system: CAKI-1 renal
CCRF-CEM leukemia = system: CCRF-CEM leukemia
MOLT-4 leukemia = system: MOLT-4 leukemia
SR leukemia = system: SR leukemia
EKVX NSCLC = system: EKVX NSCLC
A498 renal = system: A498 renal

Measured: growth

COc1ccc(C(=O)/C=C/c2ccc(OCc3ccc(Cl)cc3)c(OC)c2)cc1OC
inactive: HT29 colon 63.7% | SNB-75 CNS 74.8% | SNB-19 CNS 72.3% | U251 CNS 58.1% | PC-3 prostate 59.4% | SK-MEL-5 melanoma 55.2% | UACC-62 melanoma 52.6% | SK-MEL-28 melanoma 83.3% | SK-MEL-2 melanoma 83.3% | SN12C renal 76.6% | UO-31 renal 54.1% | TK-10 renal 110% | ACHN renal 73.4% | CAKI-1 renal 59.7% | CCRF-CEM leukemia 22.5% | MOLT-4 leukemia 38.6%
active: SR leukemia 7.68%

Clc1ccc2oc3c(NCCCN4CCOCC4)c4ccccc4nc3c2c1
inactive: HT29 colon 14% | SNB-75 CNS 24.7% | SNB-19 CNS 35.9% | U251 CNS 23% | PC-3 prostate 40.7% | SK-MEL-5 melanoma 44.2% | UACC-62 melanoma 40% | SK-MEL-28 melanoma 36.9% | SK-MEL-2 melanoma 56.8% | EKVX NSCLC 37.9% | SN12C renal 19.6% | UO-31 renal 24.2% | ACHN renal 13.4% | CAKI-1 renal 12.8% | CCRF-CEM leukemia 27.6%
active: A498 renal -2.14% | MOLT-4 leukemia 4.08% | SR leukemia 1.91%

COc1ccc(/C=N/NC(=O)c2[nH]c3ccc(Br)cc3c2-c2ccccc2)o1
inactive: SNB-75 CNS 50.3% | SNB-19 CNS 30.8% | U251 CNS 19.5% | PC-3 prostate 22.6% | UACC-62 melanoma 43.7% | SK-MEL-28 melanoma 63.3% | EKVX NSCLC 37.8% | SN12C renal 43.3% | UO-31 renal 46.1% | CAKI-1 renal 26.3% | CCRF-CEM leukemia 15.4% | MOLT-4 leukemia 17% | SR leukemia 17.7%
active: HT29 colon -26.9% | SK-MEL-5 melanoma -29% | SK-MEL-2 melanoma -13%

O=C(N/N=C/c1ccc(Br)s1)c1[nH]c2ccc(Br)cc2c1-c1ccccc1
inactive: SNB-75 CNS 39.5% | SNB-19 CNS 31.3% | U251 CNS 24.4% | PC-3 prostate 28.8% | UACC-62 melanoma 41.7% | SK-MEL-28 melanoma 63.1% | SK-MEL-2 melanoma 18.7% | EKVX NSCLC 40.9% | SN12C renal 56.3% | UO-31 renal 48.6% | TK-10 renal 109% | CAKI-1 renal 22.8% | MOLT-4 leukemia 14.2% | SR leukemia 10.1%
active: HT29 colon 5.61% | SK-MEL-5 melanoma -27.3% | CCRF-CEM leukemia 9.08%

N#Cc1ccc(C(=O)CSc2nc(Nc3ccc(S(N)(=O)=O)cc3)c3ccccc3n2)cc1
inactive: HT29 colon 112% | SNB-75 CNS 107% | SNB-19 CNS 100% | U251 CNS 114% | PC-3 prostate 89.4% | SK-MEL-5 melanoma 102% | UACC-62 melanoma 99.4% | SK-MEL-28 melanoma 109% | SK-MEL-2 melanoma 118% | SN12C renal 100% | UO-31 renal 95.6% | TK-10 renal 110% | ACHN renal 108% | CAKI-1 renal 102% | CCRF-CEM leukemia 94.7% | MOLT-4 leukemia 106% | SR leukemia 95.9%

C/C(=N\NC(N)=O)c1c(O)sc(=O)[nH]c1=O
inactive: HT29 colon 111% | SNB-75 CNS 101% | SNB-19 CNS 93.2% | U251 CNS 108% | PC-3 prostate 97% | SK-MEL-5 melanoma 101% | UACC-62 melanoma 92.6% | SK-MEL-28 melanoma 99.7% | SK-MEL-2 melanoma 109% | SN12C renal 97.1% | UO-31 renal 87.1% | TK-10 renal 110% | ACHN renal 101% | CAKI-1 renal 96.9% | CCRF-CEM leukemia 100% | MOLT-4 leukemia 109% | SR leukemia 114%

COc1ccc(N/N=C/c2c(-c3ccc(S(C)(=O)=O)cc3)nc3ccccn23)cc1
inactive: HT29 colon 64.4% | SNB-75 CNS 62.6% | SNB-19 CNS 78.6% | U251 CNS 69.4% | PC-3 prostate 29.1% | SK-MEL-5 melanoma 59.5% | UACC-62 melanoma 10.8% | SK-MEL-28 melanoma 51.5% | SK-MEL-2 melanoma 53.8% | SN12C renal 49.8% | UO-31 renal 30.2% | TK-10 renal 57.3% | ACHN renal 32.2% | CAKI-1 renal 20.3% | A498 renal 35.6% | CCRF-CEM leukemia 32% | MOLT-4 leukemia 18.6% | SR leukemia 57.1%

COc1cc(/C=C/C(=O)c2ccc(C)cc2)ccc1Oc1nc(NCCO)nc(N2CCOCC2)n1
inactive: HT29 colon 19.4% | SNB-75 CNS 93.7% | SNB-19 CNS 44% | U251 CNS 34.6% | PC-3 prostate 30.6% | SK-MEL-5 melanoma 43.7% | UACC-62 melanoma 53.4% | SK-MEL-28 melanoma 76.6% | SK-MEL-2 melanoma 99.9% | SN12C renal 74% | UO-31 renal 51.5% | TK-10 renal 125% | ACHN renal 55.7% | CAKI-1 renal 50.4%
active: CCRF-CEM leukemia 3.44% | MOLT-4 leukemia 0.537% | SR leukemia -3.65%

COc1ccc(-c2nc3ccc(-c4nnc(SCC(=O)Nc5ccc(C(C)=O)cc5)o4)cc3[nH]2)cc1
inactive: HT29 colon 116% | SNB-75 CNS 92.6% | SNB-19 CNS 119% | U251 CNS 104% | PC-3 prostate 104% | SK-MEL-5 melanoma 93.5% | UACC-62 melanoma 96% | SK-MEL-28 melanoma 112% | SK-MEL-2 melanoma 134% | EKVX NSCLC 99.2% | SN12C renal 113% | UO-31 renal 94.1% | ACHN renal 102% | CAKI-1 renal 101% | A498 renal 110% | CCRF-CEM leukemia 100% | MOLT-4 leukemia 87.8% | SR leukemia 89.5%

COc1ccc(C(=O)/C=C/c2ccc(Oc3nc(NCCO)nc(N4CCOCC4)n3)c(OC)c2)cc1
inactive: HT29 colon 35% | SNB-75 CNS 89.6% | SNB-19 CNS 69.3% | U251 CNS 43.1% | PC-3 prostate 80% | SK-MEL-5 melanoma 95.2% | UACC-62 melanoma 70.3% | SK-MEL-28 melanoma 97.3% | SK-MEL-2 melanoma 101% | EKVX NSCLC 90.1% | SN12C renal 86.2% | UO-31 renal 67.4% | ACHN renal 62.5% | CAKI-1 renal 56% | MOLT-4 leukemia 10.6%
active: CCRF-CEM leukemia 9.43% | SR leukemia 5.16%

COC(=O)C1CCCN(S(=O)(=O)/N=C2\NC(=O)NC2=C(Cl)Cl)C1 (stereo not given)
inactive: HT29 colon 116% | SNB-75 CNS 125% | SNB-19 CNS 94.6% | U251 CNS 95.3% | PC-3 prostate 101% | SK-MEL-5 melanoma 101% | UACC-62 melanoma 94% | SK-MEL-28 melanoma 105% | SK-MEL-2 melanoma 106% | SN12C renal 102% | UO-31 renal 92.2% | TK-10 renal 74.6% | ACHN renal 109% | CAKI-1 renal 102% | CCRF-CEM leukemia 58% | MOLT-4 leukemia 96.3% | SR leukemia 28.6%

Clc1ccc(-c2cn3cc(Cc4ccc(Cl)c(Cl)c4)sc3n2)cc1
inactive: HT29 colon 90.5% | SNB-75 CNS 70.7% | SNB-19 CNS 88.9% | U251 CNS 93.7% | PC-3 prostate 81.6% | SK-MEL-5 melanoma 38.2% | UACC-62 melanoma 18.2% | SK-MEL-28 melanoma 71% | SK-MEL-2 melanoma 113% | EKVX NSCLC 69.8% | SN12C renal 76.6% | UO-31 renal 68.1% | ACHN renal 47% | CAKI-1 renal 42.6% | A498 renal 82.3% | CCRF-CEM leukemia 79.7% | MOLT-4 leukemia 61% | SR leukemia 94.5%

CN(C)CCCNc1c2ccc(Cl)cc2nc2c1oc1ccc(Cl)cc12
inactive: SNB-75 CNS 45.2% | SNB-19 CNS 38.2% | SK-MEL-5 melanoma 77.1% | UACC-62 melanoma 12.6% | SK-MEL-28 melanoma 72.5% | SK-MEL-2 melanoma 127% | EKVX NSCLC 44.4% | UO-31 renal 45.2% | A498 renal 37.9%
active: HT29 colon -45.6% | U251 CNS -50.9% | PC-3 prostate -24.1% | SN12C renal -74.4% | ACHN renal -96.8% | CAKI-1 renal -85% | CCRF-CEM leukemia 2.17% | MOLT-4 leukemia -4.89% | SR leukemia -12.3%

Cc1nc(-c2cc3ccccc3oc2=O)ccc1C(=O)/C=C/c1ccc(N2CCOCC2)cc1
inactive: HT29 colon 80.4% | SNB-75 CNS 58.9% | SNB-19 CNS 79.9% | U251 CNS 89.8% | PC-3 prostate 86.6% | SK-MEL-5 melanoma 71.5% | UACC-62 melanoma 52.1% | SK-MEL-28 melanoma 72.8% | SK-MEL-2 melanoma 91.4% | EKVX NSCLC 86.6% | SN12C renal 83.8% | UO-31 renal 83.9% | ACHN renal 70.9% | CAKI-1 renal 65.1% | A498 renal 75.2% | CCRF-CEM leukemia 72.4% | MOLT-4 leukemia 66.1% | SR leukemia 26%

N#Cc1c(-c2ccc(Cl)cc2)nc2c(-c3ccccc3)c(Nc3ccccc3)nn2c1N
inactive: HT29 colon 62.9% | SNB-19 CNS 72.8% | U251 CNS 19.8% | PC-3 prostate 62.2% | SK-MEL-5 melanoma 92.9% | UACC-62 melanoma 62.8% | SK-MEL-28 melanoma 82.5% | SK-MEL-2 melanoma 96% | EKVX NSCLC 60.6% | SN12C renal 77.5% | UO-31 renal 34.8% | ACHN renal 11% | CAKI-1 renal 35.1% | CCRF-CEM leukemia 67.9% | MOLT-4 leukemia 61% | SR leukemia 36.9%
active: SNB-75 CNS 4.2%

Cc1cccc2sc(/N=C(\N)C(Cl)(Cl)Cl)nc12
inactive: HT29 colon 105% | SNB-75 CNS 81.6% | SNB-19 CNS 90.3% | U251 CNS 95.1% | PC-3 prostate 103% | SK-MEL-5 melanoma 99.6% | UACC-62 melanoma 97.6% | SK-MEL-28 melanoma 112% | SK-MEL-2 melanoma 118% | EKVX NSCLC 71% | SN12C renal 110% | UO-31 renal 90.5% | ACHN renal 98.4% | CAKI-1 renal 85.3% | A498 renal 92.7% | CCRF-CEM leukemia 107% | MOLT-4 leukemia 103% | SR leukemia 100%

COc1ccc(/C=C2\SC(=Nc3cc(C)on3)NC2=O)cc1
inactive: HT29 colon 108% | SNB-75 CNS 97% | SNB-19 CNS 96.4% | U251 CNS 109% | PC-3 prostate 96.7% | SK-MEL-5 melanoma 99.3% | UACC-62 melanoma 95.1% | SK-MEL-28 melanoma 106% | SK-MEL-2 melanoma 115% | SN12C renal 100% | UO-31 renal 85.5% | TK-10 renal 106% | ACHN renal 106% | CAKI-1 renal 96.6% | CCRF-CEM leukemia 101% | MOLT-4 leukemia 100% | SR leukemia 98.9%
